Compound activity deposited in PubChem BioAssay by several laboratories.
TIM10 inh – TIM10 yeast growth inhibition; 330,000 tested, 1.4% active; inhibition, % at 10 µM; S. cerevisiae TIM10 strain growth, BacTiter-Glo luminescence, 24 h; AID 463195;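 active = inhibition of 40% or more at the single tested concentration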;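 also: wild-type TIM10 isogenic control strain grown at permissive 25 °C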
tim23-1 inh – growth inhibitors of tim23-1 mutant yeast; inhibition, % at 20 µM; 330,000 tested, 1.3% active; S. cerevisiae tim23-1 growth, BacTiter-Glo luminescence, 24 h; AID 463212;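 active = growth inhibition of the mutant yeast at or above 50%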;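 also: temperature-sensitive mutant grown at 25 °C; plate controls were DMSO-treated mutant yeast for no effect and medium wells lacking yeast for full effect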
PfHsp90 set2 – inhibits growth of yeast expressing Plasmodium falciparum Hsp90. S. cerevisiae expressing PfHsp90, BacTiter-Glo ATP, 48 h; yeast lacking PDR1 and PDR3 efflux regulators. inhibition, % at 9.4 µM. 310,000 tested, 0.32% active. AID 504621;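 active = every replicate shows inhibition above about 80%, whatever the replicate mean, limit read from the data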;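 also: 0% = DMSO neutral controls and 100% = 20 µM radicicol positive controls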
tim10-1 inh – inhibits growth of tim10-1 mutant yeast; inhibition, % at 20 µM; AID 463190; 330,000 tested, 2.2% active; S. cerevisiae tim10-1 ts strain growth, BacTiter-Glo, 24 h;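 active = inhibition of at least 40%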;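 also: mutant grown at 25 °C; 0% = DMSO wells with yeast and 100% = wells holding no yeast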
NALP3 yeast inh – inhibitors of NALP3 inflammasome in yeast; 330,000 tested, 0.39% active; AID 2825; Yeast reconstituted NLRP3/ASC/caspase-1, beta-gal luminescence, 24 h; inhibition, % at 10 µM;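 active = inhibition of 50% or more; inactive = inhibition below 50%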;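 also: plate controls were induced DMSO wells for no effect and uninduced yeast grown without galactose for full effect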
tim10-1 confirm – confirmation of tim10-1 mutant yeast growth inhibitors. inhibition, % at 20 µM. 7,400 tested, 56% active. S. cerevisiae tim10-1 ts strain growth, BacTiter-Glo, 24 h. shares compounds with tim10-1 inh. AID 463213;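 active = inhibition of yeast growth at or above a set limit in either of two repeat tests at 20 µM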;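 also: tim10-1 mutant grown at permissive 25 °C to find synthetic lethal compounds; 0% = DMSO yeast wells and 100% = medium wells without yeast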
The depositor's hits bear a star; . = no result given. Shown are actives, neighbours in structure and some others; about 3.7% of the full set was active somewhere.

SMILES	TIM10 inh	tim23-1 inh	PfHsp90 set2	tim10-1 inh	NALP3 yeast inh	tim10-1 confirm
Oc1[nH]c2c(Cl)cc(Cl)cc2c1N=NC(=S)NCC1CCCO1 (centres undefined)	25.0	32.3	-28.3	46.3*	23.6	20.4
CC(C)NC(=O)N(C)C[C@H]1Oc2ccc(NC(=O)Nc3ccccc3)cc2C(=O)N([C@@H](C)CO)C[C@@H]1C	-1.4	-9.5	13.0	-7.0	9.4	.
O=C(NCCOc1nc(N2CCCCC2)nc(N2CCCCC2)n1)Nc1ccccc1	-2.7	15.4	3.0	23.0	5.3	.
COc1ccccc1N(C)S(=O)(=O)c1ccc(C)c(C(=O)N2CCCCCC2)c1	11.0	27.0	11.0	19.6	8.1	.
Cc1ccc(N2C(=O)CC(Sc3cccs3)C2=O)cc1 (centres undefined)	18.4	28.8	9.0	45.0*	32.2	48.6*
O=S(=O)(N/N=C1/CCCc2ccccc21)c1ccc(Br)cc1	36.4	28.2	-43.2	42.3*	-44.9	23.8
O=C1Nc2ccccc2/C1=N\c1sc2c(c1C(=O)Nc1ccccc1)CCCC2	8.3	24.2	-30.7	16.0	19.1	.
COc1ccc(-c2ccc(NS(=O)(=O)c3cc([N+](=O)[O-])c(C)c([N+](=O)[O-])c3)cc2)nn1	1.3	7.9	-8.8	16.2	5.2	.
COc1ccc(-c2sc3cc4c(cc3c2C#CC2(N)CCCCC2)OCO4)cc1	32.8	46.5	-6.7	47.7*	9.1	43.9*
Cc1ccccc1NC(=O)C(=O)NNC(=O)COc1ccc2ccccc2c1	-13.3	-15.3	-17.0	-6.1	13.3	.
Cc1cc(/C=N\NC(=O)CC(=O)NC2CCCCC2)c(C)n1-c1ccc(Cl)c(Cl)c1	-8.7	-0.3	15.0	46.4*	6.6	-19.6
COc1ccc(C)cc1NC(=O)N1CCCc2ccccc21	3.7	25.9	-5.4	46.7*	9.5	15.3
O=C(N[C@H]1/C=C\[C@@H](O)CCCC1)OCc1ccccc1	-6.5	29.9	4.4	3.1	.	.
COc1ccccc1CN1CC(C(=O)NCCSc2nnnn2C)CCC1=O (centres undefined)	-4.0	5.8	-14.7	-5.0	23.0	.
O=C(CCNC(=O)c1ccc(Br)cc1)NCCCN1CCCC1=O	-0.3	12.2	16.1	6.1	0.8	.
CN(C)CCC(=O)c1ccc2c(c1)OCO2	6.7	9.9	.	16.0	-0.8	.
COc1ccccc1NC=C1C(=O)OC2(CCCCC2)OC1=O	16.6	22.5	.	40.4*	11.5	22.2
O=C(C1CCC1)N1CCCc2cc(S(=O)(=O)N3CCN(c4ccccc4)CC3)ccc21	13.5	43.7	-3.2	45.9*	1.5	34.5*
Cc1cc(Nc2ccccc2)nn1C(=O)c1ccc(Br)cc1	6.3	21.3	-14.8	52.6*	18.5	28.6
FC(F)(F)c1nc(N2CCCC2)ncc1-c1nnnn1-c1ccc(Cl)cc1	17.6	23.1	32.1	40.4*	10.8	11.3
Cc1ccccc1C(=O)Oc1cc(N)n(S(=O)(=O)c2ccccc2)n1	30.7	21.9	-6.6	48.1*	0.1	26.7
CC(C)CC(=O)/C(=C/c1ccc(N(C)C)cc1)n1cncn1	24.1	33.6	14.7	23.7	35.1	.
N#Cc1ccccc1NC(=O)CSc1nnc(-c2ccccc2O)n1-c1ccccc1	12.1	22.7	.	41.8*	5.4	16.1
CCC(=O)Nc1nnc(S(=O)(=O)N2CCc3ccccc32)s1	1.2	6.6	-13.3	48.6*	20.6	5.7
Cc1ccc(/C(N)=N/OC(=O)CN(C)S(=O)(=O)c2ccc(C)cc2)cc1	11.7	32.0	-9.8	46.7*	34.9	20.3
SMILES	TIM10 inh	tim23-1 inh	PfHsp90 set2	tim10-1 inh	NALP3 yeast inh	tim10-1 confirm
Cc1ccc(S(=O)(=O)N[C@H](C(=O)NCC2CCC(C(=O)O)CC2)C(C)C)cc1 (some centres undefined)	4.3	14.1	17.6	-8.5	-5.7	.
O=C(NC1CCN(Cc2ccccc2)CC1)c1cccc(S(=O)(=O)Nc2ccc(SC(F)F)cc2)c1	2.3	2.2	-10.7	-7.3	19.2	.
Cc1cc(C)n(-c2ccc(C(=O)OCn3nnc4ccccc4c3=O)cc2)n1	27.3	40.9	-5.0	49.2*	18.1	41.8*
Cc1ccc(OCCCC(=O)NNC(=O)c2ccccn2)cc1	-3.2	-8.5	2.3	9.8	31.3	.
O=c1ccc2cc(S(=O)(=O)NCc3ccccc3)ccc2[nH]1	-7.7	-8.5	17.6	-28.2	9.2	.
Cn1c(=O)c2c(nc(SCC(=O)O)n2Cc2cc3c(cc2Cl)OCO3)n(C)c1=O	-1.0	0.4	.	10.1	11.3	.
O=C(Oc1c(CN2CCOCC2)cc(Cl)c2cccnc12)c1ccc(F)cc1	37.9	39.0	.	38.0	28.5	.
CC1CCCC2(C1)NC(=S)N(c1ccccc1)N2 (centres undefined)	-2.6	-3.3	10.9	55.1*	22.5	-33.5
O=C(c1ccc2c(c1)N(Cc1ccccc1)CCS2)N1CCCCC1	19.1	36.5	-4.7	43.2*	5.6	26.2
O=C(NCCS(=O)(=O)N1CCN(c2cccc(Cl)c2)CC1)C1CC1	4.6	3.5	.	-3.3	14.0	.
Cc1cc(-c2ccc(C)c(S(=O)(=O)NCCc3ccc(S(N)(=O)=O)cc3)c2)on1	3.1	-2.7	4.6	-3.8	-12.2	.
O=C(c1ccc2c(=O)n3c(nc2c1)CCC3)N1CCN(S(=O)(=O)c2ccccc2Br)CC1	.	.	1.0	.	.	.
CN1CCN(S(=O)(=O)c2cccc(C(=O)Oc3cccc(Br)c3)c2)CC1	22.9	48.6	-17.2	40.6*	9.3	20.6
Oc1ccc(NCc2ccccc2OCc2ccccc2)cc1	23.3	31.7	-15.6	7.5	23.4	.
CCOc1ccc(NC(C)c2cc(Cl)ccc2O)cc1 (centres undefined)	16.6	16.3	9.2	26.4	25.2	.
COc1ccccc1C(=O)COC(=O)c1cc([N+](=O)[O-])ccc1N1CCOCC1	-99.0	-17.7	-119.7	0.5	21.3	.
CC(C)c1cc2c(c(O)c1O)[C@@]13CCCC(C)(C)C1CC2OC3=O (some centres undefined)	12.7	27.7	22.0	42.6*	30.4	34.8*
CCCn1c2ccc(C)cc2c2n[nH]c(=S)nc21	16.8	47.9	-9.6	45.5*	18.8	-1.0
COC(=O)C(CC(=O)c1ccc(Br)cc1)n1ccnc1 (centres undefined)	33.9	49.4	.	72.2*	-2.0	43.6*
CCOC(=O)C1CCCc2c1[nH]c1ccc(Cl)cc21 (centres undefined)	19.8	34.3	13.9	42.9*	25.6	31.7*
O=C(Cc1ccccc1)NCC(=O)N1CCC1	9.1	-0.5	-14.8	-7.9	5.8	.
COc1ccc(Cl)c2c1[nH]c1nc(SCc3ccccn3)nnc12	26.0	16.9	-15.9	42.3*	16.3	24.7
